FLuc modulator – firefly luciferase modulation, counter-screen for miR-21 project; Potency, µM (highest dose often 57.5 µM), usual class: inhibitors; purified FLuc, Km substrates, luminescence inhibition; AID 588342; P08659; actives 6.9% (n = 360,000); further: nearly all actives have a fitted effect of over 55% in size
Target sequence (P08659 whole entry, looked up): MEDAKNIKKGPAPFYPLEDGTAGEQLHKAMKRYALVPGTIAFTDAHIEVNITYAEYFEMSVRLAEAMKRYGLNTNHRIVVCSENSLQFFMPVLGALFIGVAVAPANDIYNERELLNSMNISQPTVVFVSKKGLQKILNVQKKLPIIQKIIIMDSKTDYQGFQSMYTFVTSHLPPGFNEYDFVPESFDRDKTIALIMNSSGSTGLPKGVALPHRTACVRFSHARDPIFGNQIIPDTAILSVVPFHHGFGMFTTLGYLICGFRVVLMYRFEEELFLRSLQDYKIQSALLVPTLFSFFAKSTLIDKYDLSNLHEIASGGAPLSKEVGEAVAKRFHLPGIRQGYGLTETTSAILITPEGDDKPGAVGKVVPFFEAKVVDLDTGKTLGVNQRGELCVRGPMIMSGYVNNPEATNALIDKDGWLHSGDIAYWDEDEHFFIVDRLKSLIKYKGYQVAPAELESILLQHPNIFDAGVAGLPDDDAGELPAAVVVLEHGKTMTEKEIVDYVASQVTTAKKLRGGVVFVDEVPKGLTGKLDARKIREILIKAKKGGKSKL
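Purified P. pyralis luciferase, 10 nM final, with Km-level 10 uM D-luciferin and 10 uM ATP in 50 mM Tris acetate pH 7.5, 10 mM Mg acetate, 0.01% Tween-20, 0.05% BSA; 6-point qHTS titration about 60 µM downward; luminescence read.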
Rab9 prom act – activators of Rab9 promoter. Huh7 Rab9 promoter-luciferase reporter, luminescence, 24 h. Potency, µM (titrated, usually from 9.22 µM), most hits filed as activators. actives 2.8% (n = 320,000). AID 485297; further: nearly all actives have a fitted effect of over 60% in size
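Promoter activation is measured as luciferase luminescence in Huh7 cells stably transfected with a Rab9 promoter–luciferase construct, following 24 h compound exposure at 37 °C and 10 min reagent incubation at ambient temperature.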
KinaseGlo FLuc – Kinase-Glo luciferase inhibition (counter-screen); Kinase-Glo luciferase, ATP luminescence, 8 min; AID 1379; Potency, µM (highest dose often 38.3 µM), usual class: inhibitors; actives 0.28% (n = 200,000); further: nearly all actives have a fitted effect of over 60% in size
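Compounds were added to a substrate mix at pH 7.2 (50 mM imidazole, 10 uM ATP, within the enzyme's linear range), followed by Kinase-Glo detection reagent; luminescence was measured after 8 minutes at ambient temperature.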
ELG1 genotox – inducers of genotoxicity in HEK293T ELG1-luciferase cells; actives 1.3% (n = 330,000); HEK293T ELG1-luciferase reporter, luminescence, 16 h; AID 504466; Potency, µM (doses to about 46 µM), actives largely listed as activators; further: nearly all actives have a fitted effect of over 60% in size
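16 hr compound incubation (37 °C, 5% CO2) of HEK293T cells carrying luciferase-tagged ELG1; luciferase then measured by ONE-Glo luminescence after 30 min at RT.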
NPC1 promoter act – activators of NPC1 promoter. Potency, µM (top dose mostly 9.22 µM), most hits filed as activators. actives 2.4% (n = 320,000). Huh7 NPC1 promoter luciferase reporter, 24 h; further: nearly all actives have a fitted effect of over 60% in size
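Readout is luciferase luminescence, reflecting NPC1 promoter activation in stably transfected Huh7 cells after 24 h compound exposure at 37 °C in reduced-serum medium with 10% FBS.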
SMN2 splice up – SMN2 splice variant enhancement; actives 2.8% (n = 210,000); HEK293 SMN2-luciferase splicing reporter, luminescence, 30-36 h; Potency, µM (series often up to 46.1 µM), actives largely listed as activators; further: nearly all actives have a fitted effect of over 55% in size
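HEK293 cells carry an SMN2 minigene-luciferase reporter in which exon 7 inclusion puts luciferase in frame. Cells were seeded at 2000 cells/well, attached for 10-12 hours, then exposed to compounds for 30-36 hours at 37C before ONE-Glo luminescence.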
Hits are given with their value; i = inactive; ? = inconclusive; nt = no result shown; [ ] = another dose, or the depositor's remark. Only some compounds are listed: those with a hit (about 7.3% of all), similar ones and a draw of the others. The call rests on the fitted dose curve; in most records, active means well fitted curve in the direction sought with a large enough effect; inconclusive means small, poorly fitted or top-dose-only effect, or another doubt; inactive means no such curve, though single readings can be large; an effect the other way counts as inactive or inconclusive.

SMILES | FLuc modulator | Rab9 prom act | KinaseGlo FLuc | ELG1 genotox | NPC1 promoter act | SMN2 splice up
Cc1ccc(C(=O)Nc2ccc3c(c2)OCO3)cc1 | 1.3µM | 0.56µM | i | 0.46µM | 0.63µM | 7.9µM
CCc1ccccc1S(=O)(=O)Cc1ccc(C(=O)NCC2CCCO2)o1 (stereo unspecified) | i | i | i | i | i | i
O=C(c1cc(-c2cccc(Cl)c2)nc2ccccc12)N1CCCC1 | 17µM | i | nt | i | i | nt
S=C(c1ccc(-c2ccccc2Cl)o1)N1CCOCC1 | 11µM | ? | i | 13µM | ? | 32µM
COc1ccc(C(=O)N/N=C/c2ccccc2OC(=O)c2ccccc2)cc1 | ? | i | nt | 21µM | ? | nt
Cc1ccc(C(=O)Nc2ccccc2C(=O)NCC2CCCO2)cc1 (stereo unspecified) | 15.1µM | i | nt | i | i | nt
Cc1nc(NC(=O)c2c(-c3ccccc3)c(-c3ccccc3)nn(C)c2=O)sc1C | ? | nt | nt | nt | nt | i
COC(=O)c1ccc(NC(=O)CSCc2ccc(C)cc2)cc1 | i | i | i | i | i | i
O=c1[nH]c(N/N=C/c2ccccc2Br)nnc1-c1ccccc1 | i | i | i | i | i | i
CCCCc1ccc(S(=O)(=O)NCCc2ccncc2)cc1 | i | i | i | i | i | i
CCc1ccc2c(c1)[C@H]1OCC[C@H]1[C@@H](c1cccs1)N2 | 15µM | i | i | i | i | i
CCOc1ccc(C(=O)Nc2nnc(SCC(=O)NCC3CCCO3)s2)cc1 (stereo unspecified) | 0.3µM | ? | nt | ? | 0.1µM | nt
COc1ccc(Br)cc1C(=O)Nc1ccc(C(=O)NCC(C)C)cc1 | i | i | i | i | i | nt
O=C(CCl)Nc1cccc(Oc2cnccn2)c1 | i | i | nt | i | i | nt
Nc1c(C(=O)c2ccccc2)sc2snc(SCC(=O)c3ccccc3)c12 | 7.6µM | i | i | i | i | i
Cc1cc(C=C(C#N)C#N)c(C)n1-c1ccccc1 | 4.8µM | ? | i | i | ? | i
CC(=O)NCCC(=O)Nc1cc(S(=O)(=O)N2CCCCC2)ccc1N1CCN(C)CC1 | i | i | nt | i | i | nt
COCC(=O)Nc1c(C(=O)Nc2cccc(OC)c2)oc2ccccc12 | i | 3.5µM | i | ? | 3.5µM | 11µM
Cn1c(=O)oc2cc(S(=O)(=O)Nc3ccc4c(c3)OCCO4)ccc21 | i | nt | i | nt | nt | i
O=C(Nc1ccc(OC(F)(F)F)cc1)c1cccc(-n2cnnn2)c1 | i | i | nt | i | i | nt
CC(C)(C)C(=O)N1CCN(c2nc3ccccc3s2)CC1 | 15.1µM | ? | nt | i[9.26 µM] | 2.51µM | nt
O=C(NC(=S)Nc1cccc([N+](=O)[O-])c1)C1CCCC1 | i | i | nt | i | i | nt
CC(C)SCC(=O)Nc1ncc2c(n1)-c1ccccc1CC2 | i | i | i | i | i | i
CCOC(=O)c1c(N)sc(C(=O)Nc2ccccc2F)c1C | 1.9µM | 0.398µM | i | ? | 2.51µM | 8.91µM
CCN1CCN(Cc2c(O)ccc3c(=O)c(-c4ccccc4OC)coc23)CC1 | i | i | i | i | i | i
SMILES | FLuc modulator | Rab9 prom act | KinaseGlo FLuc | ELG1 genotox | NPC1 promoter act | SMN2 splice up
CCOc1cccc2cc(-c3cn4c(n3)sc3ccccc34)c(=O)oc12 | 0.477µM | nt | nt | nt | nt | nt
COC(=O)c1cccc(NC(=O)NC(=O)c2ccccc2Cl)c1 | 10.7µM | 0.355µM | nt | ? | 1.26µM | nt
CC(=O)c1cccc(Nc2ncnc3ccc(Br)cc23)c1 | i | i | nt | i | i | nt
COc1ccc(NC(=O)c2cc(-c3ccc(C)o3)nc3ccccc23)cc1OC | 0.95µM | ? | 6.3µM | i | i | i
CC(=O)c1cccc(NC(=O)N2CCc3ccccc3C2)c1 | 13µM | ? | i | ? | 4µM | i
CSc1ccc(/C=N/Nc2cccc(C(=O)O)c2)cc1 | 0.076µM | 0.089µM | i | 0.073µM | ? | 0.25µM
O=C(NCCN1CCOCC1)c1cc(-c2ccccc2Cl)on1 | ? | i | nt | i | i | nt
Clc1ccc(OCc2nc3ccccc3[nH]2)cc1 | 3.4µM | 1.1µM | i | ? | 2µM | 11µM
CN1CCN(C(=O)/C=C/c2ccc3c(c2)OCO3)CC1 | i | i | i | i | i | i
Cc1ccc(/C=C/C(=O)Nc2ccc(Oc3ccccc3)cc2)o1 | 6µM | i | i | i | i | i

Bioassay records: PubChem BioAssay, National Center for Advancing Translational Sciences (NCATS)
